This passage reports outcome results from PubChem BioAssay (Tox21).

Results filed as inconclusive are left out. Active and inactive are the calls of the source. Unless noted, calls come from the whole dose curve; as a rule, active = well fitted cell-killing curve with a large enough effect in the repeat runs; inconclusive = weak or mixed curves, or effect the other way; inactive = no such curve, though single readings can be large or run the other way.

Vitamin D3 receptor (Homo sapiens), sequence (P11473 whole entry, looked up): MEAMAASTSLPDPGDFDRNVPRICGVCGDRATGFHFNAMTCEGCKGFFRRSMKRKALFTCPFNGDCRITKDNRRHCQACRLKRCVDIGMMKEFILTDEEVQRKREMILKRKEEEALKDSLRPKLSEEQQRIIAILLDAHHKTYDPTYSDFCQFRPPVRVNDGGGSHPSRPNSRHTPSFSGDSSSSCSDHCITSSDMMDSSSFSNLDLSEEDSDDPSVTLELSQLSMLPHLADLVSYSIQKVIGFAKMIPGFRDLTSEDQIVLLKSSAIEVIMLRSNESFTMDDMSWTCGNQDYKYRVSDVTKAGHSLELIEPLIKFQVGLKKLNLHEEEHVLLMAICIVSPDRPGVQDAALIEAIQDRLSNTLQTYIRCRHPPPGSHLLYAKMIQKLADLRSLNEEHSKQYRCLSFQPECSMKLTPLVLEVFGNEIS

The target of one experiment is Vitamin D3 receptor (Homo sapiens) (UniProt P11473). Kind of experiment: qHTS assay to identify small molecule agonists of the vitamin D receptor (VDR) signaling pathway (AID 743222; calls by dose curve). Conditions: HEK293T VDR-UAS-bla, beta-lactamase FRET ratio, 16 h; series mostly up to 63.5 µM. A digest of the protocol:
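VDR-bla cells plated 4 h at 37 C, then exposed to compounds for 16 h at 37 C. Beta-lactamase reporter activity measured by fluorescence after 2 h room-temperature loading with LiveBLAzer B/G FRET substrate.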
A general note: qHTS replaces the single test concentration by a dilution series.
For the compound `CCCCOCC(C)OCC(C)O` (stereo unspecified), the outcome was inactive.

For `CN(C)CCOC(c1ccc(Cl)cc1)c1ccccn1` (stereo unspecified), the result was inactive.

In the case of `Cc1ccc(N)cc1[N+](=O)[O-]`, the result was inactive.

As to `Cc1nccn1CC1CCc2c(c3ccccc3n2C)C1=O` (stereo unspecified), the result was inactive.

Regarding `C=C(C)C(=O)OCCC(C)OC(=O)C(=C)C` (stereo unspecified), the outcome was inactive.

Take `CCN(CC)C(=O)c1ccc(O)c(OC)c1`: the result was inactive.

Turning to `C#CC(C)(O)CC(C)C` (stereo unspecified), the result was inactive.

For the compound `CO`, the result was inactive.

With `C/C=C1\C(=O)C[C@H]2[C@@H]3CCC4=CC(=O)CC[C@]4(C)[C@H]3CC[C@]12C`, the result was inactive.

On to `COc1cc(O)cc(O)c1`, for which the outcome was inactive.

As to `Oc1cc(O)c2c(c1)O[C@H](c1ccc(O)c(O)c1)[C@H](O)C2`, the result was inactive.

In the case of `c1ccc(CCCc2ccccn2)cc1`, the result was inactive.

`CC1=CCC2C(C1)C2(C)C` (stereo unspecified): the result was inactive.

On to `N#CCN(CC#N)CCN(CC#N)CC#N`, for which the outcome was inactive.

As to `NC(=O)c1c(Cl)cccc1Cl`, the outcome was inactive.

On to `CCCC(C)C(=O)O` (stereo unspecified), for which the result was inactive.

As to `NS(=O)(=O)c1cc(C2(O)NC(=O)c3ccccc32)ccc1Cl` (stereo unspecified), the outcome was inactive.

As for `C=CC(=O)N1CCOCC1`, the result was inactive.

The target is the same in another experiment. Nature of the experiment: qHTS assay to identify small molecule antagonists of the vitamin D receptor (VDR) signaling pathway (AID 743223; active = well fitted inhibition curve with a large enough effect in the signal ratio in the repeat runs, not every such curve was filed as active; the % refers to the signal ratio). The settings on record: VDR-UAS-bla HEK293T, beta-lactamase FRET ratio, 16 h; series mostly up to 61 µM. Summed up:
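Beta-lactamase reporter read-out: FRET substrate fluorescence after 2 h at room temperature, following 16 h exposure of VDR-bla cells to test compound plus 3 nM (final) 1alpha,25-dihydroxyvitamin D3 agonist at 37C.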
`CCCCOCC(C)OCC(C)O` (stereo unspecified): the outcome was inactive.

As for `CC(C)=CC(=O)O`, the outcome was inactive.

`Cc1ccc(N)cc1[N+](=O)[O-]`: the outcome was inactive.

Consider `Cc1nccn1CC1CCc2c(c3ccccc3n2C)C1=O` (stereo unspecified), for which the outcome was inactive.

As for `C=C(C)C(=O)OCCC(C)OC(=O)C(=C)C` (stereo unspecified), the outcome was inactive.

For `CCCCCCCCCCCCCCCCCCOCC(O)CO` (stereo unspecified), the result was inactive.

In the case of `Cc1ccccc1C(=O)O`, the result was inactive.

Take `C#CC(C)(O)CC(C)C` (stereo unspecified): the result was inactive.

For the compound `COc1cc(O)cc(O)c1`, the outcome was inactive.

For the compound `Oc1cc(O)c2c(c1)O[C@H](c1ccc(O)c(O)c1)[C@H](O)C2`, the result was inactive.

As for `COc1cc(C(=O)N2CCOCC2)cc(OC)c1OC`, the result was inactive.

Turning to `CCCCc1ccc2cccc(S(=O)(=O)O)c2c1`, the result was inactive.

For the compound `Nc1ncnc2c1ncn2Cc1c(F)cccc1Cl`, the outcome was inactive.

In the case of `O=C(CCOCCOCCOCCOCCC(=O)Nc1c(I)cc(I)c(C(=O)O)c1I)Nc1c(I)cc(I)c(C(=O)O)c1I`, the result was inactive.

In the case of `CCO[Si](C)(OCC)OCC`, the outcome was inactive.

`CC(C)c1ccc2oc3nc(N)c(C(=O)O)cc3c(=O)c2c1`: the result was inactive.

Turning to `N#CCN(CC#N)CCN(CC#N)CC#N`, the outcome was inactive.

As to `Cc1c(C)n(CCN(C)C)c2ccc(C(=O)OCCN(C)C)cc12`, the outcome was inactive.

As to `NC(=O)c1c(Cl)cccc1Cl`, the result was inactive.

As for `C1CCCCCCCCCCC1`, the outcome was inactive.

Regarding `CCCC(C)C(=O)O` (stereo unspecified), the outcome was inactive.

Turning to `NS(=O)(=O)c1cc(C2(O)NC(=O)c3ccccc32)ccc1Cl` (stereo unspecified), the result was inactive.

As to `CCCCCCCCCCC1CO1` (stereo unspecified), the result was inactive.

System in the next experiment: not listed separately
Kind of experiment: qHTS assay to identify small molecule agonists of the vitamin D receptor (VDR) signaling pathway - cell viability counter screen (AID 743224). Note: nearly all actives have a fitted effect of over 50% in size. The settings on record: VDR-bla HEK293T viability, CellTiter-Glo luminescence, 16 h; series mostly up to 62.6 µM. A digest of the protocol:
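VDR-bla cells, 4 h after plating, exposed to compounds for 16 h at 37C; viability then read in the same wells as CellTiter-Glo luminescence after 30 min at room temperature, following the bla FRET read.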
Turning to `Nc1cc(C(Cl)=C(Cl)Cl)c(S(N)(=O)=O)cc1S(N)(=O)=O`, the result was inactive.

In the case of `CCCCOCC(C)OCC(C)O` (stereo unspecified), the compound was called inactive.

In the case of `C=CC(=O)OCCCCCC`, the compound was classed as inactive.

`CC(C)=CC(=O)O`: the outcome was inactive.

As for `CN(C)CCOC(c1ccc(Cl)cc1)c1ccccn1` (stereo unspecified), the call was inactive.

As to `Cc1ccc(N)cc1[N+](=O)[O-]`, the call was inactive.

`Cc1nccn1CC1CCc2c(c3ccccc3n2C)C1=O` (stereo unspecified): the outcome was inactive.

As for `C=C(C)C(=O)OCCC(C)OC(=O)C(=C)C` (stereo unspecified), the outcome was inactive.

Turning to `CCCCCCCCCCCCCCCCCCOCC(O)CO` (stereo unspecified), the compound was called inactive.

As for `Cc1ccccc1C(=O)O`, the compound was classed as inactive.

On to `CCN(CC)C(=O)c1ccc(O)c(OC)c1`, for which the call was inactive.

On to `C#CC(C)(O)CC(C)C` (stereo unspecified), for which the call was inactive.

`CCCCCCCCC=O`: the outcome was inactive.

With `CO`, the outcome was inactive.

With `C/C=C1\C(=O)C[C@H]2[C@@H]3CCC4=CC(=O)CC[C@]4(C)[C@H]3CC[C@]12C`, the compound was called inactive.

Turning to `COc1cc(O)cc(O)c1`, the call was inactive.

For `Oc1cc(O)c2c(c1)O[C@H](c1ccc(O)c(O)c1)[C@H](O)C2`, the call was inactive.

For `COc1cc(C(=O)N2CCOCC2)cc(OC)c1OC`, the outcome was inactive.

In the case of `Nc1ncnc2c1ncn2Cc1c(F)cccc1Cl`, the compound was called inactive.

On to `c1ccc(CCCc2ccccn2)cc1`, for which the result was inactive.

With `O=C(CCOCCOCCOCCOCCC(=O)Nc1c(I)cc(I)c(C(=O)O)c1I)Nc1c(I)cc(I)c(C(=O)O)c1I`, the outcome was inactive.

With `CC1=CCC2C(C1)C2(C)C` (stereo unspecified), the result was inactive.

Turning to `C=C(C)[C@H]1CC=C(C)CC1`, the compound was classed as inactive.

With `CCO[Si](C)(OCC)OCC`, the result was inactive.

Consider `CC(C)c1ccc2oc3nc(N)c(C(=O)O)cc3c(=O)c2c1`, for which the result was inactive.

On to `N#CCN(CC#N)CCN(CC#N)CC#N`, for which the compound was classed as inactive.

Regarding `Cc1c(C)n(CCN(C)C)c2ccc(C(=O)OCCN(C)C)cc12`, the call was inactive.

`CCCCCN(CCCCC)C(=O)C(CCC(=O)O)NC(=O)c1ccc(Cl)c(Cl)c1` (stereo unspecified): the compound was called inactive.

As for `NC(=O)c1c(Cl)cccc1Cl`, the compound was classed as inactive.

Consider `C=CCn1c(=O)n([C@@H]2O[C@H](CO)[C@@H](O)[C@H]2O)c2nc(N)[nH]c(=O)c21`, for which the result was inactive.

`C1CCCCCCCCCCC1`: the compound was called inactive.

On to `CCCC(C)C(=O)O` (stereo unspecified), for which the outcome was inactive.

With `NS(=O)(=O)c1cc(C2(O)NC(=O)c3ccccc32)ccc1Cl` (stereo unspecified), the result was inactive.

Take `C=CC(=O)N1CCOCC1`: the compound was called inactive.

Consider `CCCCCCCCCCC1CO1` (stereo unspecified), for which the call was inactive.

Take `OC1OC[C@@H](O)[C@H](O)[C@H]1O` (stereo partly specified): the compound was called inactive.

In the case of `CC(C)=CCC/C(C)=C/C(=O)O`, the result was inactive.

System in a further experiment: not listed separately
Kind of experiment: qHTS assay to identify small molecule antagonists of the vitamin D receptor (VDR) signaling pathway - cell viability counter screen (AID 743225). Note: nearly all actives have a fitted effect of over 50% in size. Conditions: VDR-bla HEK293T viability, CellTiter-Glo luminescence, 16 h; series mostly up to 61 µM. A digest of the protocol:
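Viability counter screen run in the same wells as the beta-lactamase reporter assay: HEK 293T VDR-UAS-bla cells, 16 h compound exposure at 37C with 3 nM (final) 1-alpha,25-dihydroxyvitamin D3. CellTiter-Glo luminescence, 30 min, room temperature.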
In the case of `Nc1cc(C(Cl)=C(Cl)Cl)c(S(N)(=O)=O)cc1S(N)(=O)=O`, the compound was classed as inactive.

Regarding `CCCCOCC(C)OCC(C)O` (stereo unspecified), the call was inactive.

Turning to `C=CC(=O)OCCCCCC`, the result was inactive.

As for `CC(C)=CC(=O)O`, the compound was called inactive.

Regarding `CN(C)CCOC(c1ccc(Cl)cc1)c1ccccn1` (stereo unspecified), the compound was called inactive.

As to `Cc1ccc(N)cc1[N+](=O)[O-]`, the compound was called inactive.

For the compound `Cc1nccn1CC1CCc2c(c3ccccc3n2C)C1=O` (stereo unspecified), the result was inactive.

As to `C=C(C)C(=O)OCCC(C)OC(=O)C(=C)C` (stereo unspecified), the result was inactive.

`CCCCCCCCCCCCCCCCCCOCC(O)CO` (stereo unspecified): the outcome was inactive.

Consider `Cc1ccccc1C(=O)O`, for which the compound was called inactive.

Regarding `CCN(CC)C(=O)c1ccc(O)c(OC)c1`, the outcome was inactive.

Regarding `C#CC(C)(O)CC(C)C` (stereo unspecified), the outcome was inactive.

As to `CCCCCCCCC=O`, the compound was called inactive.

Regarding `CO`, the compound was called inactive.

For `C/C=C1\C(=O)C[C@H]2[C@@H]3CCC4=CC(=O)CC[C@]4(C)[C@H]3CC[C@]12C`, the compound was called inactive.

For `COc1cc(O)cc(O)c1`, the call was inactive.

With `Oc1cc(O)c2c(c1)O[C@H](c1ccc(O)c(O)c1)[C@H](O)C2`, the compound was called inactive.

Consider `COc1cc(C(=O)N2CCOCC2)cc(OC)c1OC`, for which the call was inactive.

With `CCCCc1ccc2cccc(S(=O)(=O)O)c2c1`, the result was inactive.

For the compound `Nc1ncnc2c1ncn2Cc1c(F)cccc1Cl`, the call was inactive.

With `c1ccc(CCCc2ccccn2)cc1`, the compound was called inactive.

For the compound `O=C(CCOCCOCCOCCOCCC(=O)Nc1c(I)cc(I)c(C(=O)O)c1I)Nc1c(I)cc(I)c(C(=O)O)c1I`, the result was inactive.

Turning to `CC1=CCC2C(C1)C2(C)C` (stereo unspecified), the result was inactive.

In the case of `C=C(C)[C@H]1CC=C(C)CC1`, the result was inactive.

`CCO[Si](C)(OCC)OCC`: the outcome was inactive.

With `CC(C)c1ccc2oc3nc(N)c(C(=O)O)cc3c(=O)c2c1`, the compound was classed as inactive.

Take `N#CCN(CC#N)CCN(CC#N)CC#N`: the result was inactive.

For `Cc1c(C)n(CCN(C)C)c2ccc(C(=O)OCCN(C)C)cc12`, the call was inactive.

In the case of `CCCCCN(CCCCC)C(=O)C(CCC(=O)O)NC(=O)c1ccc(Cl)c(Cl)c1` (stereo unspecified), the result was inactive.

With `NC(=O)c1c(Cl)cccc1Cl`, the outcome was inactive.

Take `C=CCn1c(=O)n([C@@H]2O[C@H](CO)[C@@H](O)[C@H]2O)c2nc(N)[nH]c(=O)c21`: the compound was classed as inactive.

In the case of `C1CCCCCCCCCCC1`, the compound was called inactive.

Turning to `CCCC(C)C(=O)O` (stereo unspecified), the call was inactive.

For the compound `NS(=O)(=O)c1cc(C2(O)NC(=O)c3ccccc32)ccc1Cl` (stereo unspecified), the outcome was inactive.

As for `C=CC(=O)N1CCOCC1`, the compound was called inactive.

As to `CCCCCCCCCCC1CO1` (stereo unspecified), the compound was called inactive.

For the compound `OC1OC[C@@H](O)[C@H](O)[C@H]1O` (stereo partly specified), the result was inactive.

With `CC(C)=CCC/C(C)=C/C(=O)O`, the outcome was inactive.
